Assay results taken from PubChem BioAssay.
Activity calls are given as the source filed them. Unless noted, the rule behind the calls is not given here.

Legend:
[1] = A549 cell viability effects, profiling panel, calcein-AM fluorescence, 48 h, basal (AID 1162); details: higher = more signal; note: test concentration not given here
[2] = adipocyte viability effects, profiling panel, cell-based, 3T3-L1 adipocytes, calcein-AM fluorescence, 48 h, basal (AID 1163); details: 3T3-L1 adipocytes viability, higher = more signal; note: test concentration not given here
[3] = HepG2 cell viability effects, profiling panel, calcein-AM fluorescence, 48 h, basal (AID 1164); details: higher = more signal; note: test concentration not given here
[4] = MM1S cell viability effects, profiling panel, calcein-AM fluorescence, 48 h, basal (AID 1165); details: higher = more signal;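 note: viability of MM1S multiple myeloma cells under basal unstimulated conditions; test concentration not given here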
[5] = basal RPMI8226 viability, no added stimulus, profiling panel, cell-based, calcein-AM fluorescence, 48 h, PK04 Diversity Set (AID 1166); details: RPMI8226 myeloma viability, higher = more signal;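 note: cells grown under basal conditions without added stimulus; test concentration not given here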
[6] = basal HepG2 mitochondrial membrane potential changes, profiling panel, cell-based, JC-1 fluorescence, 24 h, 100 nL compound (AID 1167); details: higher = more signal; note: test concentration not given here
[7] = basal 3T3-L1 adipocyte mitochondrial potential changes, profiling panel, cell-based, JC-1 fluorescence, 3T3-L1 adipocytes, 24 h, 100 nL compound (AID 1168); details: JC-1 mitochondrial fluorescence, higher = more signal, called active from +8 up or from −8 down; note: test concentration not given here
[8] = basal RPMI8226 mitochondrial membrane potential changes, profiling panel, cell-based, JC-1 fluorescence, 24 h, 100 nL compound (AID 1169); details: RPMI8226 myeloma, JC-1 mitochondrial potential fluorescence, higher = more signal; note: test concentration not given here
[9] = basal MM1S mitochondrial membrane potential changes, profiling panel, cell-based, JC-1 fluorescence, 24 h, 100 nL compound (AID 1170); details: higher = more signal; note: test concentration not given here
[10] = A549 lung cancer cell viability effects, profiling panel, resazurin fluorescence, 24 h, PK04 Diversity Set (AID 1171); details: higher = more signal, called active from +8 up or from −8 down; note: test concentration not given here
[11] = HepG2 liver cancer cell viability effects, profiling panel, resazurin fluorescence, 24 h, PK04 Diversity Set (AID 1172); details: higher = more signal; note: test concentration not given here
[12] = basal S. cerevisiae growth modulation, no modifier, primary screen, OD600, strain BY4716, 24 h, basal condition (AID 1173); details: OD600, 24 h, higher = more signal, called active from +8 up or from −8 down
[13] = MM1S myeloma cell viability, profiling panel, resazurin fluorescence, basal, 24 h, PK04 Diversity Set (AID 1174); details: higher = more signal, called active from +8 up or from −8 down;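 note: MM1S multiple myeloma cell line; test concentration not given here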
[14] = molecular target: Dihydroorotate dehydrogenase (quinone), mitochondrial (Plasmodium falciparum (isolate 3D7)) (UniProt Q08210); experiment: PfDHODH enzyme inhibitors, primary screen, biochemical, C-terminal His tag, absorbance 600 nm (AID 1175); details: DCIP absorbance 600 nm, higher = more signal, called active from +8 up or from −8 down;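 note: recombinant parasite enzyme with a five histidine tag at its C terminus; test concentration not given here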
Dihydroorotate dehydrogenase (quinone), mitochondrial (Plasmodium falciparum (isolate 3D7)), sequence (Q08210 whole entry, looked up): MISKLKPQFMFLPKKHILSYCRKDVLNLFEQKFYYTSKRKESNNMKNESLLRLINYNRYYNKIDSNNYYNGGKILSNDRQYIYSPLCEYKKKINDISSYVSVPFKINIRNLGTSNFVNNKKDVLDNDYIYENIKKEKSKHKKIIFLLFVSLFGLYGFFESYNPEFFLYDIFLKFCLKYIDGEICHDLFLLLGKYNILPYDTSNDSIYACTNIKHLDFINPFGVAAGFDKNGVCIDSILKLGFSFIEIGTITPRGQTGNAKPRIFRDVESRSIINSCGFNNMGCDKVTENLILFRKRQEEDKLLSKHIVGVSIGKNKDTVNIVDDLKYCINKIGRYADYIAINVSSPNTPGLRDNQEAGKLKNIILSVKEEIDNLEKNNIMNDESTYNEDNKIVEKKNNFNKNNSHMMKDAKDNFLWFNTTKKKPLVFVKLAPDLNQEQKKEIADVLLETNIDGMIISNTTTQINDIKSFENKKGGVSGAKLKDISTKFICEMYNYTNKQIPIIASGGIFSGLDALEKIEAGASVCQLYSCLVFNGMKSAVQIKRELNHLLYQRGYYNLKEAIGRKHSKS

[15] = P. aeruginosa biofilm formation inhibitors, primary screen, strain PAO1, LB-PBS medium, absorbance 600 nm (AID 1176); note: test concentration not given here; details: P. aeruginosa PAO1 growth/biofilm, A600, 12 h; higher = more signal
[16] = S. cerevisiae RM11-1a growth modifiers, primary screen, strain RM11-1a, OD600, basal, 24 h (AID 1177); details: OD600, 24 h, higher = more signal, called active from +8 up or from −8 down;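 note: cultures grown under basal conditions with no added stressor; test concentration not given here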
[17] = E. coli acrAB mutant growth effects, primary screen, E. coli filamentation inducers, strain DRC39, OD650, 24 h (AID 1178); details: higher = more signal, called active from +8 up or from −8 down;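 note: growth measured as culture turbidity by optical density at 650 nm; test concentration not given here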
[18] = E. coli acrAB mutant growth effects, primary screen, E. coli filamentation inducers, strain DRC39, OD650, 48 h (AID 1179);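 note: screen aims at cell division blockers that make cells filament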; details: E. coli DRC39 delta-acrAB growth, higher = more signal, called active from +8 up or from −8 down
[19] = RPMI8226 myeloma cell viability, profiling panel, resazurin fluorescence, basal, 24 h, PK04 Diversity Set (AID 1180); details: higher = more signal;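 note: RPMI8826 multiple myeloma cell line at 5000 cells per well; test concentration not given here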
[20] = molecular target: E3 ubiquitin-protein ligase XIAP (Homo sapiens) (UniProt P98170); experiment: XIAP binders, primary screen, biophysical, small-molecule microarray, fluorescence 635 nm (AID 1181); details: small-molecule microarray binding, higher = more signal;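 note: score merges 667 nm emission and signal to noise over triplicate slides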
E3 ubiquitin-protein ligase XIAP (Homo sapiens), sequence (P98170 whole entry, looked up): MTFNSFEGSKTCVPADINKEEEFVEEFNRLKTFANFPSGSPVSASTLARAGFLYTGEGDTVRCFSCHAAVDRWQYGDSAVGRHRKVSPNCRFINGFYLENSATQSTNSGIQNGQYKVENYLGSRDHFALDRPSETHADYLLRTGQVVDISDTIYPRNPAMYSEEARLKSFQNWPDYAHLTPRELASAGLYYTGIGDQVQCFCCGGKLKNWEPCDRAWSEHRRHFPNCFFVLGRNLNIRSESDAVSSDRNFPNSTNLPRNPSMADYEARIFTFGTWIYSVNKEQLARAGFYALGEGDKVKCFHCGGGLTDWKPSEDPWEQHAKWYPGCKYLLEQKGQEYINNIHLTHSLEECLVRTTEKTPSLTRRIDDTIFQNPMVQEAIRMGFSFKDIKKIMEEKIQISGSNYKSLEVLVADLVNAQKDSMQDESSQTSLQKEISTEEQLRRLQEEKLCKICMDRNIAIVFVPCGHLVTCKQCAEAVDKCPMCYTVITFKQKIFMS

Nc1cc(Br)ccc1C(=O)O
z-score [1]: 1.51
z-score [2]: 0.679
z-score [3]: 0.264
z-score [4]: 1.29
z-score [5]: 0.804
z-score [6]: 0.799
z-score [7]: 0.55 (inactive)
z-score [8]: 0.432
z-score [9]: 1.54
z-score [10]: 0.671 (inactive)
z-score [11]: 0.615
z-score [12]: -0.811 (inactive)
z-score [13]: 1.11 (inactive)
composite z-score [14]: -0.627 (inactive)
z-score [15]: -0.612 (inactive)
z-score [16]: -0.127 (inactive)
z-score [17]: 0.37 (inactive)
z-score [18]: -0.138 (inactive)
z-score [19]: 1.29
composite z-score [20]: 0.0837

O=C1C2C=CC(C(O)c3ccco3)N(Nc3ccccc3)C2C(=O)N1c1ccccc1 (stereo not given)
z-score [1]: 0.133
z-score [2]: -1.03
z-score [3]: 0.473
z-score [4]: 0.249
z-score [5]: 0.458
z-score [6]: -0.45
z-score [7]: 0.255 (inactive)
z-score [8]: -0.364
z-score [9]: -0.267
z-score [10]: 0.649 (inactive)
z-score [11]: 0.875
z-score [12]: -0.633 (inactive)
z-score [13]: -0.321 (inactive)
composite z-score [14]: 1.05 (inactive)
z-score [15]: -0.283 (inactive)
z-score [16]: 0.829 (inactive)
z-score [17]: -0.706 (inactive)
z-score [18]: 0.154 (inactive)
z-score [19]: 0.628
composite z-score [20]: -0.0264

COCCOC(=O)N1C(=O)[C@@]2(c3cc(C#CCNC(N)=O)ccc31)[C@H](c1ccc(OCCO)cc1)N1[C@H](c3ccccc3)[C@H](c3ccccc3)OC(=O)[C@H]1[C@@H]2C(N)=O
z-score [1]: 0.586
z-score [2]: -0.0118
z-score [3]: 0.334
z-score [4]: -1.24
z-score [5]: -0.668
z-score [6]: -1.7
z-score [7]: 0.407 (inactive)
z-score [8]: -0.185
z-score [9]: -0.604
z-score [10]: 0.266 (inactive)
z-score [11]: -0.373
z-score [12]: 1.19 (inactive)
z-score [13]: 0.421 (inactive)
composite z-score [14]: -0.0174 (inactive)
z-score [15]: 0.858 (inactive)
z-score [16]: 2.4 (inactive)
z-score [17]: 0.146 (inactive)
z-score [18]: 0.384 (inactive)
z-score [19]: 0.637
composite z-score [20]: -0.0414

C=CCNC(=O)[C@H]1[C@@H]2C(=O)O[C@@H](c3ccccc3)[C@@H](c3ccccc3)N2[C@@H](c2ccc(OCCO)cc2)[C@]12C(=O)Nc1ccc(C#CCNC(N)=O)cc12
z-score [1]: 0.292
z-score [2]: 1.63
z-score [3]: -0.529
z-score [4]: -1.41
z-score [5]: -0.062
z-score [6]: -1.11
z-score [7]: -0.657 (inactive)
z-score [8]: -0.0816
z-score [9]: 0.938
z-score [10]: -0.805 (inactive)
z-score [11]: -0.598
z-score [12]: 2.3 (inactive)
z-score [13]: 0.0869 (inactive)
composite z-score [14]: 0.428 (inactive)
z-score [15]: 1.99 (inactive)
z-score [16]: 3.25 (inactive)
z-score [17]: -0.575 (inactive)
z-score [18]: -1.22 (inactive)
z-score [19]: 0.687
composite z-score [20]: -0.163

COCCCNC(=O)[C@@]1(Sc2ccc(C)cc2)CC(=O)N(C(C)C)[C@@H]1c1ccc(CO)cc1I
z-score [1]: 0.781
z-score [2]: 1.74
z-score [3]: -1.16
z-score [4]: -2.2
z-score [5]: -2.38
z-score [6]: 0.544
z-score [7]: -0.0068 (inactive)
z-score [8]: -0.205
z-score [9]: -2.75
z-score [10]: 0.534 (inactive)
z-score [11]: -0.312
z-score [12]: -3.22 (inactive)
z-score [13]: -2.35 (inactive)
composite z-score [14]: -0.642 (inactive)
z-score [15]: 0.394 (inactive)
z-score [16]: -1.82 (inactive)
z-score [17]: 0.0841 (inactive)
z-score [18]: -0.0194 (inactive)
z-score [19]: -1.97
composite z-score [20]: -0.37

O=C(NCC(O)CO)[C@@]1(CCS(=O)(=O)c2ccccc2)COC(c2ccc(OCCCO)cc2)=N1 (stereo not given in full)
z-score [1]: -0.696
z-score [2]: -0.0875
z-score [3]: 0.261
z-score [4]: -1.29
z-score [5]: -0.187
z-score [6]: -0.341
z-score [7]: -0.834 (inactive)
z-score [8]: 0.747
z-score [9]: -0.815
z-score [10]: 1.01 (inactive)
z-score [11]: 0.114
z-score [12]: 0.452 (inactive)
z-score [13]: -0.169 (inactive)
composite z-score [14]: 0.699 (inactive)
z-score [15]: -0.043 (inactive)
z-score [16]: 1.29 (inactive)
z-score [17]: 0.243 (inactive)
z-score [18]: -0.135 (inactive)
z-score [19]: -0.159
composite z-score [20]: -0.0332

CC(C)c1ccc(NN2C(C(O)Cc3ccccc3)C=CC3C(=O)N(c4ccccc4)C(=O)C32)cc1 (stereo not given)
z-score [1]: -0.989
z-score [2]: -0.482
z-score [3]: 0.526
z-score [4]: -1.06
z-score [5]: -0.434
z-score [6]: -2
z-score [7]: -0.864 (inactive)
z-score [8]: 0.411
z-score [9]: 1.51
z-score [10]: -0.63 (inactive)
z-score [11]: -1.93
z-score [12]: -1.02 (inactive)
z-score [13]: -1 (inactive)
composite z-score [14]: -0.335 (inactive)
z-score [15]: 0.683 (inactive)
z-score [16]: 0.269 (inactive)
z-score [17]: -1.12 (inactive)
z-score [18]: -1.07 (inactive)
z-score [19]: -0.807
composite z-score [20]: 0.0989

C[C@]1(C(=O)NCC(F)(F)F)c2ccccc2C(=O)N(Cc2ccccc2)[C@H]1c1ccc(CO)cc1
z-score [1]: -0.431
z-score [2]: -0.2
z-score [3]: 0.57
z-score [4]: -0.503
z-score [5]: 0.514
z-score [6]: 1.97
z-score [7]: 0.113 (inactive)
z-score [8]: 0.824
z-score [9]: -1.07
z-score [10]: 0.0906 (inactive)
z-score [11]: -0.398
z-score [12]: 0.0742 (inactive)
z-score [13]: 0.525 (inactive)
composite z-score [14]: 0.721 (inactive)
z-score [15]: -0.0807 (inactive)
z-score [16]: 0.433 (inactive)
z-score [17]: 0.242 (inactive)
z-score [18]: 0.824 (inactive)
z-score [19]: 0.937
composite z-score [20]: -0.102

COC(=O)[C@@]1(Cc2ccc(F)cc2)[C@H]2c3cc(C(=O)N4CCCC4)n(CC4CC4)c3C[C@H]2CN1C(=O)c1ccccc1
z-score [1]: -0.393
z-score [2]: 0.498
z-score [3]: -0.713
z-score [4]: -0.691
z-score [5]: -2.11
z-score [6]: 1.62
z-score [7]: -1.07 (inactive)
z-score [8]: -0.232
z-score [9]: -0.51
z-score [10]: -0.665 (inactive)
z-score [11]: -1.57
z-score [12]: -0.443 (inactive)
z-score [13]: -1.65 (inactive)
composite z-score [14]: -0.559 (inactive)
z-score [15]: 0.495 (inactive)
z-score [16]: 0.056 (inactive)
z-score [17]: -0.688 (inactive)
z-score [18]: -0.64 (inactive)
z-score [19]: -2.11
composite z-score [20]: 0.705
